Experimental data taken from the supplement of paper PMC8728848.
Only a selection was taken, and the strongest signals are over-represented in it overall.

What was measured:
Test in all cases: glycan array binding signal (z-score within array); higher = stronger binding
Conditions in all cases: glycan notation: IUPAC condensed, linker removed
[1] = target: Gal(b1-4)GlcNAc(b1-3)Gal(b1-4)GlcNAc(b1-3)Gal(b1-4)GlcNAc(b1-3)Gal(b1-4)GlcNAc(b1-3)Gal(b1-4)GlcNAc(b1-2)Man(a1-3)[Gal(b1-4)GlcNAc(b1-3)Gal(b1-4)GlcNAc(b1-3)Gal(b1-4)GlcNAc(b1-3)Gal(b1-4)GlcNAc(b1-3)Gal(b1-4)GlcNAc(b1-2)Man(a1-6)]Man(b1-4)GlcNAc(b1-4)[Fuc(a1-6)]GlcNAc
Outline: (§1)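 The binding signal is a Z-score computed within each array and averaged over linkers. Arrays of the same protein sequence at different concentrations or buffers were also averaged together. Data originate from 3228 arrays in the Consortium for Functional Glycomics database, kept only where the protein sequence was available.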

[2] = target: Gal(b1-4)GlcNAc(b1-3)Gal(b1-4)GlcNAc(b1-3)Gal(b1-4)GlcNAc(b1-3)Gal(b1-4)GlcNAc(b1-3)Gal(b1-4)GlcNAc(b1-2)[Gal(b1-4)GlcNAc(b1-3)Gal(b1-4)GlcNAc(b1-3)Gal(b1-4)GlcNAc(b1-3)Gal(b1-4)GlcNAc(b1-3)Gal(b1-4)GlcNAc(b1-6)]Man(a1-6)[Gal(b1-4)GlcNAc(b1-3)Gal(b1-4)GlcNAc(b1-3)Gal(b1-4)GlcNAc(b1-3)Gal(b1-4)GlcNAc(b1-3)Gal(b1-4)GlcNAc(b1-2)Man(a1-3)]Man(b1-4)GlcNAc(b1-4)[Fuc(a1-6)]GlcNAc
Outline: as §1

[3] = target: Gal(b1-4)GlcNAc(b1-3)Gal(b1-4)GlcNAc(b1-3)Gal(b1-4)GlcNAc(b1-3)Gal(b1-4)GlcNAc(b1-3)Gal(b1-4)GlcNAc(b1-3)Gal(b1-4)GlcNAc(b1-2)Man(a1-3)[Gal(b1-4)GlcNAc(b1-3)Gal(b1-4)GlcNAc(b1-3)Gal(b1-4)GlcNAc(b1-3)Gal(b1-4)GlcNAc(b1-3)Gal(b1-4)GlcNAc(b1-3)Gal(b1-4)GlcNAc(b1-2)Man(a1-6)]Man(b1-4)GlcNAc(b1-4)GlcNAc
Outline: as §1

[4] = target: Gal(b1-4)GlcNAc(b1-6)GalNAc
Outline: as §1

[5] = target: GalNAc6S(b1-4)GlcNAc
Outline: as §1

[6] = target: GlcNAc(a1-4)Gal(b1-4)GlcNAc
Outline: as §1

[7] = target: GlcNAc(b1-2)[GlcNAc(b1-4)]Man(a1-3)[GlcNAc(b1-4)][GlcNAc(b1-2)[GlcNAc(b1-6)]Man(a1-6)]Man(b1-4)GlcNAc(b1-4)GlcNAc
Outline: as §1

[8] = target: GlcNAc(b1-2)[GlcNAc(b1-6)]Man(a1-6)[GlcNAc(b1-4)][GlcNAc(b1-2)Man(a1-3)]Man(b1-4)GlcNAc(b1-4)GlcNAc
Outline: as §1

[9] = target: GlcNAc(b1-3)Gal(b1-4)Glc
Outline: as §1

[10] = target: GlcNAc(b1-3)Gal(b1-4)GlcNAc(b1-3)Gal(b1-4)GlcNAc(b1-3)Gal(b1-4)GlcNAc(b1-2)Man(a1-3)[GlcNAc(b1-3)Gal(b1-4)GlcNAc(b1-3)Gal(b1-4)GlcNAc(b1-3)Gal(b1-4)GlcNAc(b1-2)Man(a1-6)]Man(b1-4)GlcNAc(b1-4)[Fuc(a1-6)]GlcNAc
Outline: as §1

[11] = target: GlcNAc(b1-3)Gal(b1-4)GlcNAc(b1-3)Gal(b1-4)GlcNAc(b1-3)Gal(b1-4)GlcNAc(b1-3)Gal(b1-4)GlcNAc(b1-2)Man(a1-3)[GlcNAc(b1-3)Gal(b1-4)GlcNAc(b1-3)Gal(b1-4)GlcNAc(b1-3)Gal(b1-4)GlcNAc(b1-3)Gal(b1-4)GlcNAc(b1-2)Man(a1-6)]Man(b1-4)GlcNAc(b1-4)GlcNAc
Outline: as §1

[12] = target: GlcNAc(b1-3)Gal(b1-4)GlcNAc(b1-3)Gal(b1-4)GlcNAc(b1-3)Gal(b1-4)GlcNAc(b1-3)Gal(b1-4)GlcNAc(b1-2)Man(a1-3)[GlcNAc(b1-3)Gal(b1-4)GlcNAc(b1-3)Gal(b1-4)GlcNAc(b1-3)Gal(b1-4)GlcNAc(b1-3)Gal(b1-4)GlcNAc(b1-2)Man(a1-6)]Man(b1-4)GlcNAc(b1-4)[Fuc(a1-6)]GlcNAc
Outline: as §1

[13] = target: GlcNAc(b1-3)Gal(b1-4)GlcNAc(b1-3)Gal(b1-4)GlcNAc(b1-3)Gal(b1-4)GlcNAc(b1-3)Gal(b1-4)GlcNAc(b1-2)[GlcNAc(b1-3)Gal(b1-4)GlcNAc(b1-3)Gal(b1-4)GlcNAc(b1-3)Gal(b1-4)GlcNAc(b1-3)Gal(b1-4)GlcNAc(b1-6)]Man(a1-6)[GlcNAc(b1-3)Gal(b1-4)GlcNAc(b1-3)Gal(b1-4)GlcNAc(b1-3)Gal(b1-4)GlcNAc(b1-3)Gal(b1-4)GlcNAc(b1-2)Man(a1-3)]Man(b1-4)GlcNAc(b1-4)[Fuc(a1-6)]GlcNAc
Outline: as §1

[14] = target: Man(a1-2)Man(a1-3)[Man(a1-6)]Man(a1-6)[Man(a1-2)Man(a1-3)]Man(b1-4)GlcNAc(b1-4)GlcNAc
Outline: as §1

[15] = target: Neu5Ac(a2-3)Gal(b1-4)GlcNAc6S
Outline: as §1

[16] = target: Neu5Ac(a2-3)[Neu5Ac(a2-6)]GalNAc
Outline: as §1

[17] = target: Neu5Ac(a2-6)Gal(b1-4)GlcNAc
Outline: as §1

[18] = target: Neu5Ac(a2-6)Gal(b1-4)GlcNAc(b1-2)[Neu5Ac(a2-6)Gal(b1-4)GlcNAc(b1-4)]Man(a1-3)[GlcNAc(b1-4)][Neu5Ac(a2-6)Gal(b1-4)GlcNAc(b1-4)Man(a1-6)]Man(b1-4)GlcNAc(b1-4)GlcNAc
Outline: as §1

[19] = target: Neu5Ac(a2-6)Gal(b1-4)GlcNAc(b1-3)Gal(b1-4)GlcNAc
Outline: as §1

[20] = target: Neu5Ac(a2-6)Gal(b1-4)GlcNAc(b1-3)Gal(b1-4)GlcNAc(b1-3)Gal(b1-4)GlcNAc
Outline: as §1

[21] = target: Neu5Ac(a2-6)Gal(b1-4)GlcNAc(b1-3)Gal(b1-4)GlcNAc(b1-3)[Neu5Ac(a2-6)Gal(b1-4)GlcNAc(b1-3)Gal(b1-4)GlcNAc(b1-6)]GalNAc
Outline: as §1

[22] = target: Neu5Ac(a2-8)Neu5Ac(a2-3)Gal(b1-4)Glc
Outline: as §1

[23] = target: Neu5Ac(a2-8)Neu5Ac(a2-8)Neu5Ac(a2-3)Gal(b1-4)Glc
Outline: as §1

[24] = target: Neu5Gc(a2-3)Gal(b1-4)[Fuc(a1-3)]GlcNAc
Outline: as §1

[25] = target: Neu5Gc(a2-6)GalNAc
Outline: as §1

B1: DrGal3 (Danio rerio) (protein)
chain: MDLSDALDAPPQQNNQQAGGPVWPGQPANPVWPGQPANPTWPGQPNQPAWPGQPNQQWPGQPGQPTAPGWPGPAPQTGPYGAPGQAPQVLTVPLDFPLQNGAYNKMLITINGEVKPNAKQFTVNLRRGNDIAFHINPRFSEGGKPVIVRNSMIGNNWGREERELPSFPFVPGKPFEMKILITDTEYKVAVNKSHLLEFKHRVFELNQITGLSIYNDVTLSTVNVETLQ
- glycan array binding signal (z-score) [1]: 4.37
- glycan array binding signal (z-score) [2]: 5.52
- glycan array binding signal (z-score) [3]: 5.72
- glycan array binding signal (z-score) [4]: -0.192
- glycan array binding signal (z-score) [5]: -0.282
- glycan array binding signal (z-score) [6]: -0.256
- glycan array binding signal (z-score) [7]: -0.297
- glycan array binding signal (z-score) [8]: -0.243
- glycan array binding signal (z-score) [9]: -0.284
- glycan array binding signal (z-score) [10]: 6.12
- glycan array binding signal (z-score) [11]: 5.4
- glycan array binding signal (z-score) [12]: 5.55
- glycan array binding signal (z-score) [13]: 3.29
- glycan array binding signal (z-score) [14]: -0.249
- glycan array binding signal (z-score) [15]: -0.189
- glycan array binding signal (z-score) [16]: -0.275
- glycan array binding signal (z-score) [17]: -0.257
- glycan array binding signal (z-score) [18]: -0.234
- glycan array binding signal (z-score) [19]: -0.25
- glycan array binding signal (z-score) [20]: 0.971
- glycan array binding signal (z-score) [21]: -0.107
- glycan array binding signal (z-score) [22]: -0.271
- glycan array binding signal (z-score) [23]: -0.195
- glycan array binding signal (z-score) [24]: -0.086
- glycan array binding signal (z-score) [25]: -0.254
